# Reference: the supplement of paper PMC12636033
# ± gives the standard deviation of the averaged measurements. Over roughly 33,000 sequences, “E-score (rank enrichment, -0.5 to 0.5)” has its median near -0.0075; the highest 2% begin near 0.23. The full list was thinned out, with the highest values kept by preference.
# System: WT Max(13-93) synthetic (M65Nle)
# Assay: PBM 8-mer E-score (E-score (rank enrichment, -0.5 to 0.5)); higher = stronger preferential binding
# Method: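 Protein binding microarray (universal PBM chip covering all 10-mers in fixed probe flanks) with chemically synthesized human Max(13-93) bHLH-LZ analogs (not full-length Max) bearing noncanonical residues (hArg, Tha, Aib, Nle at 65) and aromatic Cys staples. Read-out per 8-mer (and its reverse complement): E-score (rank-based enrichment, -0.5 to 0.5) and Z-score of median probe intensity.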
row,Sequence,PBM 8-mer E-score
1,CTGTGCCC,-0.035 ± 0.08
2,CGATAACG,-0.0133 ± 0.18
3,GTAACACA,0.238 ± 0.024
4,ACGCGCGG,0.118 ± 0.018
5,CATAATCA,0.101 ± 0.028
6,GTTTAAAC,0.254 ± 0.0084
7,AACGGTAT,0.0275 ± 0.051
8,CACCCTTA,0.118 ± 0.056
9,CCCTCCCA,0.262 ± 0.0086
10,GTCGACAA,0.0204 ± 0.0078
11,AACATAAC,0.247 ± 0.07
12,CGTACCAG,-0.0661 ± 0.0056
13,GTTTCCAA,0.0481 ± 0.061
14,ACGTGCTA,0.311 ± 0.019
15,CACATTTA,0.143 ± 0.021
16,ATATAAAT,0.26 ± 0.013
17,ATTTATAC,0.188 ± 0.078
18,AACACATC,-0.0183 ± 0.028
19,CGTACACA,0.15 ± 0.012
20,ATAACCAC,0.288 ± 0.07
21,AACTACAC,0.282 ± 0.02
22,AGCATGTA,0.238 ± 0.019

row,Sequence,PBM 8-mer E-score
1,GAAAACAA,0.206 ± 0.059
2,GAGCATGA,0.205 ± 0.03
3,ATGATAAA,0.181 ± 0.084
4,ACTGCATG,0.0467 ± 0.031
5,GTATGATA,0.235 ± 0.0072
6,CCAGAGTC,-0.155 ± 0.0016
7,GAGGAAAA,0.113 ± 0.23
8,ATTTATAA,0.241 ± 0.035
9,GTGCCACA,-0.00257 ± 8.5e-05
10,ATTAACGG,0.153 ± 0.089
11,AGATGTGA,0.16 ± 0.038
12,AGCGCCTC,-0.185 ± 0.038
13,GTTGTCTA,0.224 ± 0.094
14,GCACGGAA,-0.00447 ± 0.026
15,CCATGACC,-0.0452 ± 0.14
16,CATTGGCA,-0.0219 ± 0.039
17,CTTGCCCC,-0.0869 ± 0.1
18,CAGGGGTC,-0.0985 ± 0.052
19,CCCTCCTC,-0.0364 ± 0.059
20,ATGCCGCC,-0.15 ± 0.1
21,CATAATGA,0.172 ± 0.059
22,GCATTACA,0.133 ± 0.049

row,Sequence,PBM 8-mer E-score
1,CTAGGTCC,-0.172 ± 0.12
2,CCCGGGCA,-0.273 ± 0.045
3,CACACGTG,0.4756 ± 0.0046
4,CCATCACC,0.144 ± 0.01
5,CGCAATGC,-0.0961 ± 0.12
6,AGGCCTGG,-0.294 ± 0.061
7,AAACAAAC,0.0359 ± 0.011
8,GATGTGAA,0.15 ± 0.0086
9,GCCACTGA,-0.158 ± 0.074
10,GTATATGA,0.266 ± 0.019
11,AATTAGTA,0.249 ± 0.075
12,ACTAACCT,0.0869 ± 0.06
13,AGATGTAT,0.158 ± 0.0099
14,CAACATAA,0.167 ± 0.0094
15,CATCTCTA,-0.0266 ± 0.00032
16,CAGGCGAC,-0.124 ± 0.082
17,ATTGCGTA,0.188 ± 0.035
18,ATAATCAA,0.15 ± 0.011
19,AAGATACA,0.258 ± 0.015
20,AGTAGTTC,-0.116 ± 0.027
21,CAAGTAAC,0.0157 ± 0.17
22,GACGAATA,0.17 ± 0.011

row,Sequence,PBM 8-mer E-score
1,ACGTAAAG,0.281 ± 0.033
2,CGACGTGA,0.0688 ± 0.0071
3,ATAATTCG,0.147 ± 0.059
4,AGGCTAGG,0.0514 ± 0.046
5,ATCACATC,0.065 ± 0.073
6,CTTGCGTA,0.0635 ± 0.052
7,AAAACCTA,0.259 ± 0.038
8,CTGTAAAA,0.0812 ± 0.032
9,ATCATATG,0.233 ± 0.0053
10,TAAACAGA,0.128 ± 0.15
11,AGATGTTG,-0.133 ± 0.11
12,AGTAAACG,0.0125 ± 0.018
13,CATAAGCG,-0.0132 ± 0.16
14,CGTACACG,0.257 ± 0.018
15,GAACCTAA,-0.143 ± 0.099
16,GCACACGA,0.121 ± 0.081
17,ATGCATTC,0.197 ± 0.016
18,ATGTGCAA,0.203 ± 0.06
19,AAAAGGGG,0.0924 ± 0.053
20,AGCACTCC,0.0118 ± 0.13
